From PubChem BioAssay (NCI)
About 83,000 compounds went through this panel and 20% of them were active in at least one assay; those are over-represented in the sample as a whole.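 Cells were grown in 96-well plates and exposed to the test compound at a single concentration for 48 hours; results are reported as percent growth, with values below 10 considered active.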 Values without a mark were called inactive. Calls of active or inactive are those of the source.

These compounds were tested on UACC-62 melanoma (assay: NCI-60 one-dose screen, 48 h (100 = growth as untreated, 0 = no growth, -100 = all killed)). Settings: 10 µM unless noted.

| SMILES | growth |
| --- | --- |
| CCCNC(=O)Oc1ccc(/C(=C(/C)Cc2ccc(OC)cc2)c2ccc(OCCCN(C)C)cc2)cc1 | 102% |
| C/C(=N\NC(=O)c1ccccc1O)c1cccc(/C(C)=N/NC(=O)c2ccccc2O)n1 | 52% |
| COCCn1c(-c2csc(-c3cn(C)c4ccc(OC)cc34)n2)cc2cccnc21 | 82.1% |
| Cn1c(=O)c2[nH]c(N/N=C/c3ccccc3Br)nc2n(C)c1=O | 96.6% |
| O=C(Nc1nn(-c2ccc(Cl)cc2Cl)nc1-c1ccccc1)c1ccccc1 | 84.9% |
| C=C1C(=O)O[C@H]2[C@H]1CC/C(COC(=O)NCc1ccc(Cn3c(=O)sn(CCI)c3=O)cc1)=C\CC[C@@]1(C)O[C@@H]21 | 65.4% |
| Brc1c2c(c(Br)c3ccccc13)CCCC2 | 84.9% |
| CS(=O)(=O)c1cccc(-c2c(-c3cccc(OS(N)(=O)=O)c3)nc3sccn23)c1 | 94% |
| Oc1ccc(CCn2c(O)c(/C=C3\CN=c4ccccc4=N3)sc2=S)cc1 | 58% |
| O=C(O)[C@@H]1c2ccccc2-c2ccccc2[C@H]1C(=O)O | 96% |
| Cn1cc(-c2csc(-c3ccc(Cl)cc3)n2)c2cccnc21 | -38.5% [100 µM] (active) |
| NC(=O)c1c(NC(=O)c2ccccc2)sc2c1CCC(=O)C2 | 10.7% |
| Cc1cc(Cl)ccc1Nc1nc(C(F)(F)F)ccc1C(=O)N/N=C/c1ccc([N+](=O)[O-])cc1 | 12.6% |
| N#Cc1c(NC(=O)c2ccccc2)sc2c1CCC(=O)C2 | 1.83% (active) |
| Cc1ccc(-c2nn(-c3ccccc3)cc2C=C2C(=O)ON=C2C(C)C)cc1 | 75.8% |
| CC(C)n1cnc2c(=S)nc[nH]c21 | 110% |
| CN1C(=O)/C(=C/c2ccc(C(=O)Nc3ncc(Cc4ccc(Cl)cc4)s3)cc2)SC1=S | 21.4% |
| O=C(Nc1ccc(NC(=O)c2cc(=O)[nH]c3ccccc23)cc1)Nc1cccc(C(F)(F)F)c1 | 68% |
| O=C(NCCCCNC(=O)OCc1ccc2c(Cl)cc(Cl)c(O)c2n1)OCc1ccc2c(Cl)cc(Cl)c(O)c2n1 | 36.7% |
| CCC(C)N(c1ccc(Cl)cc1)c1nc(-c2ccc(Br)cc2)cs1 (stereo not given) | 87.2% |

| SMILES | growth |
| --- | --- |
| COc1cc(-n2cc(-c3cc(O)c(C/C=C(\C)CCC=C(C)C)c(O)c3)nn2)cc2c1O[C@]1(C)CC[C@@H](O)C(C)(C)[C@H]1C2 | -30.2% (active) |
| C=CCn1c(SCC(=O)Nc2ccc(C(=O)/C=C/c3ccc(Cl)cc3)cc2)nnc1-c1cc(-c2ccc(S(N)(=O)=O)cc2)nc2ccccc12 | 71.9% |
| Clc1ccc2c(c1)N(c1ncnc3ccc(-c4cnc5[nH]ncc5c4)cc13)CC2 | 8.23% (active) |
| O=C(Nc1ccc(-c2nc(N3CCOCC3)c3cccn3n2)cc1)Nc1cccnc1 | -28.6% (active) |
| CCc1ccc(Oc2cn[nH]c2-c2ccc(OCCc3ccc(F)cc3)cc2O)cc1 | 88.6% |
| C#Cc1cccc(Nc2ncnc3ccc(-c4cnc(N)nc4)cc23)c1 | 24.8% |
| Oc1c(Cl)cc(Cl)c2ccc(Cn3cc(-c4cc(C(F)(F)F)cc(C(F)(F)F)c4)nn3)nc12 | 64.8% |
| COc1cc(N2C(=O)[C@H](O)C2c2ccc(SC)cc2)cc(OC)c1OC (stereo not given in full) | 33.8% |
| OCCCC1CCN(C(Cc2ccccc2)c2ccccc2)CC1 (stereo not given) | 97.7% |
| CNC(=O)c1c(NC(=O)c2ccc(C(F)(F)F)cc2)sc2c1CCC(=O)C2 | -29.1% (active) |
| CC/C(=C(/c1ccc(Cl)cc1)c1ccc(OCCN2CCCC2)cc1)c1ccc(OC)cc1 | 96.3% |
| O=C1Nc2ccccc2/C1=C\c1nc(-c2ccccc2F)n2ccccc12 | 38.8% |
| Cc1cc(=O)[nH]c2c(C#N)cnn12 | 90.7% |
| COc1ccc(C/C(C)=C(/c2ccc(OCCN3CCCCC3)cc2)c2ccc(OC(=O)NCc3ccccc3)cc2)cc1 | -92.9% (active) |
| COc1ccc(CC(C#N)c2cc3ccccc3[nH]2)cc1 (stereo not given) | 75% |
| N#CC1CCc2c(c(-c3cn[nH]c3C(F)(F)F)nc3c(F)cc4[nH]ncc4c23)C1 (stereo not given) | 8.91% (active) |
| Cn1ccnc1C(=O)C(=O)Nc1ccc(CC(=O)Nc2ccccc2)cc1 | 95.5% |
| Cc1ccc(/C=N/Nc2nc(Nc3ccccc3)nc(-n3nc(C)cc3C)n2)cc1 | 44.9% |
| Cc1nc2ncnc(Cl)c2[nH]1 | 100% |
| COc1ccc2[nH]cc(-c3nc(-c4c[nH]c5ccncc45)cs3)c2c1 | 84.2% |

Each compound was assayed on LOX IMVI melanoma in the same assay as above. Settings: 10 µM unless noted.

| SMILES | growth |
| --- | --- |
| CCCNC(=O)Oc1ccc(/C(=C(/C)Cc2ccc(OC)cc2)c2ccc(OCCCN(C)C)cc2)cc1 | 73.4% |
| C/C(=N\NC(=O)c1ccccc1O)c1cccc(/C(C)=N/NC(=O)c2ccccc2O)n1 | 35.8% |
| COCCn1c(-c2csc(-c3cn(C)c4ccc(OC)cc34)n2)cc2cccnc21 | -22.6% (active) |
| Cn1c(=O)c2[nH]c(N/N=C/c3ccccc3Br)nc2n(C)c1=O | 104% |
| O=C(Nc1nn(-c2ccc(Cl)cc2Cl)nc1-c1ccccc1)c1ccccc1 | 82.5% |
| C=C1C(=O)O[C@H]2[C@H]1CC/C(COC(=O)NCc1ccc(Cn3c(=O)sn(CCI)c3=O)cc1)=C\CC[C@@]1(C)O[C@@H]21 | 35.1% |
| Brc1c2c(c(Br)c3ccccc13)CCCC2 | 100% |
| CS(=O)(=O)c1cccc(-c2c(-c3cccc(OS(N)(=O)=O)c3)nc3sccn23)c1 | 95.6% |
| Oc1ccc(CCn2c(O)c(/C=C3\CN=c4ccccc4=N3)sc2=S)cc1 | 10.2% |
| O=C(O)[C@@H]1c2ccccc2-c2ccccc2[C@H]1C(=O)O | 99.3% |
| Cn1cc(-c2csc(-c3ccc(Cl)cc3)n2)c2cccnc21 | 1.66% [100 µM] (active) |
| NC(=O)c1c(NC(=O)c2ccccc2)sc2c1CCC(=O)C2 | 17.6% |
| Cc1cc(Cl)ccc1Nc1nc(C(F)(F)F)ccc1C(=O)N/N=C/c1ccc([N+](=O)[O-])cc1 | 7.3% (active) |
| N#Cc1c(NC(=O)c2ccccc2)sc2c1CCC(=O)C2 | 6.26% (active) |
| Cc1ccc(-c2nn(-c3ccccc3)cc2C=C2C(=O)ON=C2C(C)C)cc1 | 2% (active) |
| CC(C)n1cnc2c(=S)nc[nH]c21 | 93.7% |
| CN1C(=O)/C(=C/c2ccc(C(=O)Nc3ncc(Cc4ccc(Cl)cc4)s3)cc2)SC1=S | 18% |
| O=C(Nc1ccc(NC(=O)c2cc(=O)[nH]c3ccccc23)cc1)Nc1cccc(C(F)(F)F)c1 | 21% |
| O=C(NCCCCNC(=O)OCc1ccc2c(Cl)cc(Cl)c(O)c2n1)OCc1ccc2c(Cl)cc(Cl)c(O)c2n1 | 14.4% |
| CCC(C)N(c1ccc(Cl)cc1)c1nc(-c2ccc(Br)cc2)cs1 (stereo not given) | 93.3% |

| SMILES | growth |
| --- | --- |
| COc1cc(-n2cc(-c3cc(O)c(C/C=C(\C)CCC=C(C)C)c(O)c3)nn2)cc2c1O[C@]1(C)CC[C@@H](O)C(C)(C)[C@H]1C2 | -79.9% (active) |
| C=CCn1c(SCC(=O)Nc2ccc(C(=O)/C=C/c3ccc(Cl)cc3)cc2)nnc1-c1cc(-c2ccc(S(N)(=O)=O)cc2)nc2ccccc12 | 92.3% |
| Clc1ccc2c(c1)N(c1ncnc3ccc(-c4cnc5[nH]ncc5c4)cc13)CC2 | 18.4% |
| O=C(Nc1ccc(-c2nc(N3CCOCC3)c3cccn3n2)cc1)Nc1cccnc1 | -1.37% (active) |
| CCc1ccc(Oc2cn[nH]c2-c2ccc(OCCc3ccc(F)cc3)cc2O)cc1 | 86.8% |
| C#Cc1cccc(Nc2ncnc3ccc(-c4cnc(N)nc4)cc23)c1 | 22.2% |
| Oc1c(Cl)cc(Cl)c2ccc(Cn3cc(-c4cc(C(F)(F)F)cc(C(F)(F)F)c4)nn3)nc12 | -10.3% (active) |
| COc1cc(N2C(=O)[C@H](O)C2c2ccc(SC)cc2)cc(OC)c1OC (stereo not given in full) | 25.5% |
| OCCCC1CCN(C(Cc2ccccc2)c2ccccc2)CC1 (stereo not given) | 93.2% |
| CNC(=O)c1c(NC(=O)c2ccc(C(F)(F)F)cc2)sc2c1CCC(=O)C2 | 1.51% (active) |
| CC/C(=C(/c1ccc(Cl)cc1)c1ccc(OCCN2CCCC2)cc1)c1ccc(OC)cc1 | 68.7% |
| O=C1Nc2ccccc2/C1=C\c1nc(-c2ccccc2F)n2ccccc12 | 13.6% |
| Cc1cc(=O)[nH]c2c(C#N)cnn12 | 101% |
| COc1ccc(C/C(C)=C(/c2ccc(OCCN3CCCCC3)cc2)c2ccc(OC(=O)NCc3ccccc3)cc2)cc1 | -93% (active) |
| COc1ccc(CC(C#N)c2cc3ccccc3[nH]2)cc1 (stereo not given) | 92% |
| N#CC1CCc2c(c(-c3cn[nH]c3C(F)(F)F)nc3c(F)cc4[nH]ncc4c23)C1 (stereo not given) | 17.1% |
| Cn1ccnc1C(=O)C(=O)Nc1ccc(CC(=O)Nc2ccccc2)cc1 | 100% |
| Cc1ccc(/C=N/Nc2nc(Nc3ccccc3)nc(-n3nc(C)cc3C)n2)cc1 | 32.6% |
| Cc1nc2ncnc(Cl)c2[nH]1 | 97.5% |
| COc1ccc2[nH]cc(-c3nc(-c4c[nH]c5ccncc45)cs3)c2c1 | -87.4% (active) |
